# KB-V1 cytotox: kills drug-selected multidrug resistant KB-V1 cells; 3.4% of 400,000 active; AID 1347076; Potency, µM (top dose mostly 46.1 µM), hits mostly cytotoxic; KB-V1 MDR cells viability, CellTiter-Glo, 72 h; also: nearly all actives have a fitted effect of over 60% in size
#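 Potencies derive from concentration-effect curves fitted to normalized luminescence (CellTiter-Glo) of KB-V1 cells treated for 72 h at 37 degrees C in phenol-red-free DMEM containing 10% FBS.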
# TGFb inhibitor: TGF-b pathway inhibition; 1.2% of 410,000 active; AID 588855; Potency, µM (highest dose often 46.1 µM), hits mostly inhibitors; HepG2 CAGA-GFP TGF-b/SMAD3 reporter, GFP fluorescence, 18 h; TGF-beta stimulated, 500 pg/mL final; also: nearly all actives have a fitted effect of over 65% in size
#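 Cell-based qHTS in HEPG2 carrying a CAGA-GFP Smad reporter; compounds added before 500 pg/mL final TGF-beta, 18 h incubation at 37 degrees C, GFP fluorescence quantified per cell by imaging cytometry.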
# KB-3-1 cytotox: kills parental KB-3-1 adenocarcinoma cells | KB-3-1 viability, CellTiter-Glo ATP luminescence, 72 h | Potency, µM (series often up to 46.1 µM), most hits filed as cytotoxic | 1.4% of 400,000 active; also: nearly all actives have a fitted effect of over 60% in size
#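 Parental KB-3-1 adenocarcinoma cells in phenol-red-free DMEM with 10% FBS were pin-treated with compounds at several concentrations, incubated 72 h at 37 °C, and viability read by CellTiter-Glo luminescence; concentration-effect curves were fitted after normalization.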
# ATXN2 expr inh: ATXN2 expression inhibition. HEK-293 ATXN2-luciferase reporter, luminescence, 24 h. Potency, µM (top dose mostly 57 µM), actives largely listed as inhibitors. 0.72% of 360,000 active. AID 1745845; also: nearly all actives have a fitted effect of over 55% in size
#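 qHTS (up to 57 uM final) was run with 24 h compound exposure of reporter cells at 37 °C. Each well was multiplexed: SteadyGlo luminescence measured ATXN2-luciferase expression after a fluorogenic Gly-Phe-AFC viability readout (25 uM final).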
# HepG2 tox: HepG2 cytotoxicity, counter-screen for TGF-b inhibitors; 0.76% of 410,000 active; AID 588856; HepG2 CAGA-GFP viability, ATP luminescence, 18 h; Potency, µM (doses to about 46.1 µM), hits mostly cytotoxic
#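 HepG2 CAGA-GFP cells (1000/well, DMEM with 1% FBS) received compound, then TGF-beta at 500 pg/mL final, and were incubated 18 hours at 37 degrees C. Viability was read by CellTiter-Glo luminescence. Media-only wells were set as complete cell-killing and DMSO as no toxicity.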
# S2 tox: reduces viability in counter-screen for ATXN expression inhibitors; S2 cells (HEK-293 line with an ATXN2-luciferase reporter) viability, CellTiter-Fluor protease fluorescence, 24 h; Potency, µM (titrated, usually from 56.7 µM), hits mostly cytotoxic; 0.49% of 400,000 active; AID 651635; also: nearly all actives have a fitted effect of over 40% in size
# Numbers stand for hits; i = inactive; ? = inconclusive; nt = no result shown. The list is not random: actives were taken first. Their share in the collection is about 5.9%. Calls follow the shape of the dose curve; as a rule, active = well fitted curve in the direction sought with a large enough effect; inconclusive = small, poorly fitted or top-dose-only effect, or another doubt; inactive = no such curve, though single readings can be large; an effect the other way counts as inactive or inconclusive.
SMILES,KB-V1 cytotox,TGFb inhibitor,KB-3-1 cytotox,ATXN2 expr inh,HepG2 tox,S2 tox
CN(C)S(=O)(=O)c1cccc(C(=O)Nc2cc(Cl)cc(Cl)c2)c1,?,?,i,i,i,i
CCn1cc(C(=O)NCc2ccc(Cl)cc2)c(=O)c2cc(S(=O)(=O)N3CCc4ccccc4C3)ccc21,i,?,i,i,i,i
O=C(NCc1ccccc1)c1ccc(Cn2cc(C(F)(F)F)ccc2=O)cc1,13µM,?,i,i,i,i
O=C(CCl)Nc1cccc(Oc2cnccn2)c1,?,15.8µM,20.6µM,?,i,22.4µM
COc1ccc(-c2nc(NC(=O)c3n[nH]c(=O)c4ccccc34)sc2C)cc1,8.2µM,i,?,i,i,i
Cc1ccc(S(=O)(=O)c2cn(CC(=O)Nc3ccccc3C)c3cc4c(cc3c2=O)OCO4)cc1,i,i,?,i,i,i
COc1ccccc1S(=O)(=O)Cc1ccc(C(=O)N2CCN(c3cccc(Cl)c3)CC2)o1,16µM,i,6.5µM,?,i,?
Cc1cccc(NC(=O)c2nc(S(C)(=O)=O)ncc2Cl)c1,i,7.94µM,i,?,20µM,?
CCC1CN(CC(=O)NC(C)c2cn(C)nc2C)Cc2cc(OC)ccc2O1 (stereo not given),nt,nt,nt,nt,nt,i
Cn1c(SCC(=O)N2c3ccccc3Sc3ccc(Cl)cc32)nnc1-c1ccco1,23.1µM,i,i,i,i,i
COc1ccc2nc(NC(=O)Nc3ccccc3OC)sc2c1,4.6µM,i,5.2µM,i,i,i
Nc1nc(=S)c2ncn(C3OC(CO)C(O)C3O)c2[nH]1 (stereo not given),1µM,?,5.8µM,i,i,i
CN1CCC(=O)N(C(CSc2ccc(Br)cc2)c2ccccc2)CC1 (stereo not given),nt,i,nt,nt,i,nt
Cc1nn(-c2ccccn2)c2c1-c1nc(N3CCOCC3)ncc1CC2,18µM,?,?,i,i,i
COc1ccc(CNC(=O)C(c2ccc(C)cc2)N(Cc2cccs2)C(=O)c2ccc3c(c2)OCCO3)cc1 (stereo not given),4.61µM,i,i,i,i,i
Cc1ncc2c(c1CNC(=O)/C=C/c1cccs1)CCN(C(=O)c1noc3c1CCCC3)C2,nt,nt,nt,nt,nt,i
C(=C\c1ccccc1)/CN1CCN(C(c2ccnc3ccccc23)c2nnnn2C2CCCC2)CC1 (stereo not given),15µM,10µM,i,i,i,?
Cc1ccc(C)c(N2CCN(C(=O)c3ccc(CS(=O)(=O)c4ccccc4C)o3)CC2)c1,?,i,?,i,i,?
COc1ccc(NC(=O)CSc2nnc(NC(=O)NC3CCCCC3)s2)cc1OC,i,i,i,i,i,i
CCOc1ccc2[nH]c(=O)c(C(c3nnnn3C3CCCCC3)N3CCN(C)CC3)cc2c1 (stereo not given),i,i,i,i,i,i
CCOC(=O)Nc1sc(C)nc1-c1ccccc1,?,i,i,i,i,i
CNc1oc(-c2cccs2)nc1S(=O)(=O)c1ccccc1,?,i,i,i,i,i
CC1OC(CC(=O)O)CC2=C1C(=O)c1c(O)cccc1C2=O (stereo not given),2.9µM,?,3.7µM,1.2µM,0.5µM,0.95µM
COc1ccc(C(C)NC(=O)c2ccncc2)cc1OC (stereo not given),?,i,i,i,i,i
COC(=O)N/N=C/c1cn(Cc2ccccc2Cl)c2ccccc12,i,i,i,i,i,i
O=C(c1cc2ccccc2o1)N1CCCCCC1,i,i,i,i,i,i
CCCCCCCCCC[n+]1cccc2cc(Br)ccc21,?,?,1.3µM,nt,i,nt
COc1ccccc1NC(=O)N(Cc1ccco1)Cc1cc2cc(C)cc(C)c2[nH]c1=O,18.4µM,i,?,i,i,?
CCOc1ccc(C(=O)c2cn(CC(=O)Nc3ccc4c(c3)OCO4)c3ccc(OC)cc3c2=O)cc1,i,i,i,i,i,?
COc1cccc(-n2ccnc2SCC(=O)Nc2cccc(C)c2C)c1,?,i,i,i,i,i

# Screening data: PubChem, National Center for Advancing Translational Sciences (NCATS)
